IDE exosite inh = exo-site inhibitors of human IDE, primary screen, biochemical, fluorescence anisotropy, probe displacement; Insulin-degrading enzyme (Homo sapiens), P14735; purified IDE, FL-6b probe fluorescence polarization; hits give low values; z-score at 20 µM; 17,000 compounds, 6.3% hits; AID 1259349, 2017;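 active = z-score of -3 or lower, meaning strong loss of probe binding signal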;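 also: His-tagged human IDE residues 42-1019 made in E. coli with 30 nM FL-6b probe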
Target sequence (P14735 42-1019 limits assumed): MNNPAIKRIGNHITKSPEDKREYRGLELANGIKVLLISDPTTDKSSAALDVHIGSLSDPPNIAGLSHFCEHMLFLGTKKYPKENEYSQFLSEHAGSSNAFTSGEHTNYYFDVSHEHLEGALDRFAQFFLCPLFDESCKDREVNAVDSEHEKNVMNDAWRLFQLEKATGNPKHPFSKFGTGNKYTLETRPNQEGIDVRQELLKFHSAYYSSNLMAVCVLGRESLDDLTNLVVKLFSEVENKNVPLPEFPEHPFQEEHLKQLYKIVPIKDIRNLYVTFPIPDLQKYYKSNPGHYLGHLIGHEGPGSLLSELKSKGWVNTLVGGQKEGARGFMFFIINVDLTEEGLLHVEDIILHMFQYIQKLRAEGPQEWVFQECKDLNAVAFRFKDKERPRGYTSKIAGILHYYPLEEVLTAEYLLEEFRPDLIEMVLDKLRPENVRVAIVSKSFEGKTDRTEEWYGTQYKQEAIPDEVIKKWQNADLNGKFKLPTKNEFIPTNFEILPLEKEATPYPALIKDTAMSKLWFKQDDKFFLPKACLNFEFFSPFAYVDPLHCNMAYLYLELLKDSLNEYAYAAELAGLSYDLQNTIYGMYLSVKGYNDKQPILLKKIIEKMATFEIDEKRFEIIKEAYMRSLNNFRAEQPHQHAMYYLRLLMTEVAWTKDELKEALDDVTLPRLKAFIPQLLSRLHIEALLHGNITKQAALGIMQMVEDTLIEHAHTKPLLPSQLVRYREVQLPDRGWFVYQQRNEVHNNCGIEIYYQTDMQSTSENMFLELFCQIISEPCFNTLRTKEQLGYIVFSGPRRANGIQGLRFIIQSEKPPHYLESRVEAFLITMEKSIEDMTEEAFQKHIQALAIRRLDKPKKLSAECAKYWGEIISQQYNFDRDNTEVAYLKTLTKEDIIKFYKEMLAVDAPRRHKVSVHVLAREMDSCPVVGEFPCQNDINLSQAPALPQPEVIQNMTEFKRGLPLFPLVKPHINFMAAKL
Of the large screens only hits and unclear results are named; the others gave an inactive call; ! = not confirmed by another sample. Many of the other results were omitted from the sample, so hits are more common in it than they were.

COc1ccccc1CN1C[C@@H]2N[C@H](C1)C2c1ccc(-c2cccc(C#N)c2)cc1 (stereo partly specified)	IDE exosite inh -4!
Cn1cnc(S(=O)(=O)N2CCCCN3[C@H](CO)[C@@H](c4ccc(C#CC5CCCC5)cc4)[C@@H]3C2)c1	none
COc1ccc2c3c([nH]c2c1)[C@H](CO)N(S(=O)(=O)c1cn(C)cn1)CC31CCN(Cc2ccccc2Cl)CC1	none
CCS(=O)(=O)N1CC(=O)N2[C@H](C1)[C@@H](c1ccc(C#Cc3cccc(F)c3)cc1)[C@@H]2CO	none
CC(C)NC(=O)Nc1ccc2c(c1)C(=O)N([C@@H](C)CO)C[C@H](C)[C@@H](CN(C)C(=O)C1CCCCC1)OCCCC[C@H](C)O2	none
O=S(=O)(c1cccs1)N1CCCCN2[C@H](C1)[C@H](c1ccc(C3=CCCC3)cc1)[C@@H]2CO	none
O=C(Cc1ccccn1)N1CC(=O)N2[C@H](C1)[C@H](c1ccc(C#CC3CC3)cc1)[C@@H]2CO	none
CCCC(=O)N1CC2(C1)CN(Cc1ccccc1F)[C@@H](CO)c1c2c2ccc(OC)cc2n1C	none
CO[C@@H]1CN(C)C(=O)c2cc(NC(=O)c3cccc(F)c3)ccc2OC[C@H](C)N(C)C[C@H]1C	none
Cc1cccc(-c2ccc([C@H]3[C@@H](CO)N4CCCCN(C(=O)c5ccc6c(c5)OCO6)C[C@@H]34)cc2)c1	none
CC(=O)N1CCCCN2[C@H](CO)[C@H](c3ccc(-c4ccc(C)cc4)cc3)[C@H]2C1	none
O=C(c1cccnc1)N1CC[C@@H]2[C@@H](CO)Nc3ccc(C4=CCCCC4)cc3[C@@H]21	none
COc1ccc2c3c([nH]c2c1)[C@H](CO)N(Cc1nccs1)CC31CCN(C(=O)C2CCCCC2)CC1	none
O=C(Nc1ccc(F)cc1)N1CC(=O)N2[C@H](CO)[C@H](c3ccc(C#CC4CC4)cc3)[C@@H]2C1	none
CN(C)C(=O)c1cccc(-c2ccc3n(c2=O)C[C@@H]2[C@@H](CO)[C@H](C(=O)NCC4CC4)N[C@H]32)c1	none
Cc1cccc(-c2ccc([C@@H]3[C@H]4CN(S(=O)(=O)c5cccs5)CCCCN4[C@H]3CO)cc2)c1	none
COc1ccccc1C#Cc1ccc([C@@H]2[C@@H](CO)N(C(=O)C3CCCCC3)[C@H]2C#N)cc1	none
CCCC(=O)N1CC2(C1)CN(Cc1cccnc1)[C@H](CO)c1[nH]c3cc(OC)ccc3c12	IDE exosite inh -3.1
COc1ccc(-c2ccc([C@@H]3[C@@H](CO)N(C(=O)c4cccc(F)c4)[C@H]3C#N)cc2)cc1	none
COCC#Cc1ccc([C@H]2[C@@H](CO)N3CCCCN(Cc4cccnc4)C[C@H]23)cc1	none
Cc1cccc(-c2ccc([C@@H]3[C@@H](CO)N4CCCCN(C(=O)c5ccc6c(c5)OCO6)C[C@H]34)cc2)c1	none
COc1ccc2c3c(n(C)c2c1)[C@H](CO)N(C(=O)Cc1ccccn1)CC31CCN(C)CC1	none
N#C[C@@H]1[C@H](c2ccccc2C2=CCCC2)[C@@H](CO)N1C(=O)C1CCCC1	none
CCS(=O)(=O)N(C)C[C@@H]1N[C@H](CO)[C@@H]1c1ccc(C2=CCCCC2)cc1	none
CCN(C[C@@H]1[C@@H](c2ccccc2)[C@H](CO)N1Cc1cccnc1)C(C)=O	none
Cc1ccccc1-c1ccc([C@H]2[C@H]3CN(C(=O)c4cccnc4)CCCCN3[C@H]2CO)cc1	none
O=C(N[C@@H]1CC[C@@H](CCNS(=O)(=O)c2ccc(F)cc2)O[C@H]1CO)C1CCC1	none
CS(=O)(=O)N1[C@H](CO)[C@H](c2ccccc2-c2ccccc2F)[C@@H]1C#N	none
O=C1N[C@H](c2ccccc2)COCc2cn(nn2)CC[C@@H]1Cc1ccc(C(F)(F)F)cc1	none
C[C@@H](O)C#Cc1ccc([C@@H]2[C@@H](CO)N3CCCCN(CC4CC4)C[C@H]23)cc1	none
C/C=C/c1ccc([C@H]2[C@H]3CN(C(=O)Nc4cccc(OC)c4)CC(=O)N3[C@H]2CO)cc1	none
CN(C)C(=O)c1ccc(-c2ccc([C@@H]3[C@H]4CN(C(=O)C5CCCC5)CC(=O)N4[C@H]3CO)cc2)cc1	none
O=C(C[C@H]1C[C@@H]2c3cc(NC(=O)C4CCOCC4)ccc3O[C@@H]2[C@@H](CO)O1)NCc1cccnc1	none
OC[C@@H]1[C@H](c2ccc(-c3ccc(F)cc3)cc2)[C@H]2CN(Cc3ccncc3)CCCCN12	none
O=C(C1CCOCC1)N1CC(=O)N2[C@H](CO)[C@H](c3ccc(Br)cc3)[C@H]2C1	none
CCCNC(=O)N1[C@@H]2CNC[C@H]1C2c1ccc(-c2cccnc2)cc1 (stereo partly specified)	none
O=C(c1ccc(F)cc1)N1C[C@@H]2N[C@H](C1)C2c1ccc(/C=C/c2ccccc2)cc1 (stereo partly specified)	IDE exosite inh -4.6!
CC[C@@H]1C/C=C\C[C@@H](C(C)C)NC(=O)CCC(=O)N1	none
CCCNC(=O)N1C[C@@H]2N[C@H](C1)C2c1ccc(-c2cccc(F)c2)cc1 (stereo partly specified)	none
CC(C)CC#Cc1ccc([C@@H]2[C@@H](CO)N3C(=O)CN(S(=O)(=O)c4cccc(F)c4)C[C@@H]23)cc1	none
Cc1ccccc1-c1ccc([C@@H]2[C@H](CO)N3CCCCN(S(=O)(=O)Cc4ccccc4)C[C@@H]23)cc1	IDE exosite inh -4.7
O=C(NC1CCCCC1)N1CC(=O)N2[C@H](C1)[C@H](c1ccc(-c3ccccc3)cc1)[C@@H]2CO	none
CC(=O)NC[C@H]1[C@@H](c2ccccc2)[C@@H](CO)N1C(=O)Cc1ccncc1	none
COCC(=O)N1CC(=O)N2[C@@H](CO)[C@@H](c3ccc(-c4ccccc4C)cc3)[C@@H]2C1	IDE exosite inh -13
CC(=O)N1CC(=O)N2[C@@H](CO)[C@H](c3ccc(-c4ccccc4)cc3)[C@@H]2C1	none
COCC(=O)NC[C@@H]1N[C@@H](CO)[C@H]1c1ccc(-c2ccccc2F)cc1	IDE exosite inh -3.8
CCS(=O)(=O)N1CCCCN2[C@H](CO)[C@H](c3ccc(-c4ccccc4F)cc3)[C@H]2C1	none
O=S(=O)(c1cccs1)N1CCCCN2[C@H](C1)[C@H](c1ccc(/C=C/c3ccccc3)cc1)[C@@H]2CO	none
CCCC#Cc1ccc([C@H]2[C@@H](CO)N(C(C)=O)[C@@H]2CNC(=O)C2CCC2)cc1	none
CCC(=O)N1CC(=O)N2[C@H](CO)[C@H](c3ccc(C#CC4CCCC4)cc3)[C@H]2C1	none
CC(=O)N1CCCCN2[C@H](CO)[C@H](c3ccc(-c4ccccc4)cc3)[C@H]2C1	none
O=C(NC1CCCCC1)N1CC(=O)N2[C@H](C1)[C@H](c1ccc(-c3ccncc3)cc1)[C@@H]2CO	none
CNC(=O)C[C@@H]1CC[C@@H]2[C@@H](COc3ccc(NS(=O)(=O)c4ccc(F)cc4)cc3C(=O)N2C)O1	none
CCCNC(=O)N1CC(=O)N2[C@H](CO)[C@H](c3ccc(-c4ccc(F)cc4)cc3)[C@@H]2C1	none
Cc1ccccc1-c1ccc([C@H]2[C@@H](CO)N3C(=O)CN(C(=O)Nc4ccc(F)cc4)C[C@H]23)cc1	IDE exosite inh -21
CC(=O)N1CCCCN2[C@H](CO)[C@H](c3ccc(-c4cccc(C)c4)cc3)[C@H]2C1	IDE exosite inh -11.7
COc1cccc(-c2ccc([C@@H]3[C@@H](CO)N4CCCCN(S(=O)(=O)c5cccs5)C[C@H]34)cc2)c1	none
O=C(NC1CCCCC1)N1CC(=O)N2[C@H](CO)[C@@H](c3ccc(/C=C/c4ccccc4)cc3)[C@H]2C1	IDE exosite inh -4.4
C[C@H](NC(=O)C[C@@H]1C=C[C@H](NC(=O)c2cccnc2)[C@H](CO)O1)c1ccccc1	none
